Several values for one entry are separate records, joined by “and”; a condition that tells them apart may be missing. Equal entries are not always repeated. Inconclusive results are not listed. Activity calls are given as the source filed them. Unless noted, the call rests on the fitted dose curve; in most records, active means well fitted curve in the direction sought with a large enough effect in the repeat runs; inconclusive means weak or mixed curves; inactive means no such curve, though single readings can be large; an effect the other way counts as inactive or inconclusive.
Columns and labels:
[1] = A CellTox Green Cytotoxicity Assay to monitor cytotoxicity in HepG2 cells - 0 hour (AID 1224882); further: nearly all actives have a fitted effect of over 35% in size
Procedure, shortened: (§1)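 Continuous culture of HepG2 cells with a membrane-impermeant DNA dye; rising fluorescence marks dead cells. Compound exposure lasted up to 40 h at 37 C, with reads every 8 h from 0 h.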

[2] = A CellTox Green Cytotoxicity Assay to monitor cytotoxicity in HepG2 cells - 32 hour (AID 1224883); further: nearly all actives have a fitted effect of over 50% in size; further: potency means the concentration at half of the fitted maximal effect
Procedure, shortened: as §1

[3] = qHTS RealTime-Glo MT Cell Viability Assay in HepG2 cells - 16 hour (AID 1224885); further: nearly all actives have a fitted effect of over 50% in size
Procedure, shortened: (§2)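 Compound treatment began 5 h after plating HepG2 cells (600/well) with NanoLuc luciferase and prosubstrate. Plates stayed at 37 C for 40 h; luminescence was captured at six time points, 0 h through 40 h.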

[4] = qHTS RealTime-Glo MT Cell Viability Assay in HEK293 cells - 8 hour (AID 1224887); further: top concentration of the series differs between compounds; nearly all actives have a fitted effect of over 50% in size
Procedure, shortened: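 qHTS format; HEK293 cells with NanoLuc/prosubstrate reagent, 37 C/5% CO2 for 5 h pre-dosing; compounds 23 nL in DMSO; luminescence at each time point reflects viable cells.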

[5] = qHTS RealTime-Glo MT Cell Viability Assay in HepG2 cells - 0 hour (AID 1224889); further: nearly all actives have a fitted effect of over 50% in size
Procedure, shortened: as §2

[6] = A CellTox Green Cytotoxicity Assay to monitor cytotoxicity in HepG2 cells - 8 hour (AID 1224890); further: nearly all actives have a fitted effect of over 45% in size
Procedure, shortened: as §1

[7] = qHTS assay to identify small molecule antagonists of the estrogen receptor alpha (ER-alpha) signaling pathway using the BG1 cell line in the presence of 0.1 nM 17-beta-estradiol - cell viability counter screen (AID 1259241); further: nearly all actives have a fitted effect of over 40% in size
Procedure, shortened: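 Cells were plated and left 24 hr, compounds in DMSO were pinned in, 17beta-estradiol was added to 0.1 nM final, and after 22 hr CellTiter-Fluor reagent was added for 30 min before fluorescence was read.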

[8] = qHTS assay to identify small molecule antagonists of the androgen receptor (AR) signaling pathway using the MDA cell line in the presence of 0.5 nM R1881 - cell viability counter screen (AID 1259242); further: nearly all actives have a fitted effect of over 45% in size
Procedure, shortened: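 Fluorescence from CellTiter-Fluor, which reports protease activity of live cells, was read 30 min after reagent addition to MDA-kb2 cells that had been incubated 16 hr with compound and 0.5 nM R1881.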

[9] = qHTS assay to identify small molecule HDAC inhibitors (AID 1259364); further: top concentration of the series differs between compounds; nearly all actives have a fitted effect of over 45% in size
Procedure, shortened: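 Endogenous HDAC class I/II activity was measured in wild-type HCT-116 cells by HDAC-Glo luminescence after 2 h compound treatment.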

[10] = qHTS assay to identify small molecule HDAC inhibitors - cell viability counter screen (AID 1259365)
Procedure, shortened: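 Counter screen in wild-type HCT-116 cells: compounds dissolved in DMSO are pin-transferred onto overnight-plated cells and left 2hr at 37C. ATP-based CellTiter-Glo luminescence then measures viable cells.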

[11] = qHTS assay to identify small molecule antagonists of the sonic hedgehog signaling (Shh) pathway - cell viability counter screen (AID 1259367); further: nearly all actives have a fitted effect of over 55% in size; further: potency means the concentration at half of the fitted maximal effect
Procedure, shortened: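 NIH/3T3-derived Gli1-Luc reporter cells, 2,000/well, plated 4 hr before compound addition, then stimulated with conditioned medium for 24 hr at 37C. Viability measured in the same wells by CellTiter-Fluor fluorescence, reagent added at 23 hr for 1 hr.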

[12] = qHTS assay to identify small molecule agonists of the sonic hedgehog signaling (Shh) pathway (AID 1259368; calls by dose curve;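 further: NIH/3T3-derived 3T3Gli1-Luc cells carrying a stable Gli1-driven firefly luciferase reporter; series mostly up to about 92 µM; nearly all actives have a fitted effect of over 15% in size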)
Procedure, shortened: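 Luminescent signal was taken as a measure of Gli1-controlled luciferase expression in stably transfected NIH/3T3-derived cells that had been treated for 24 hr with compounds delivered in DMSO.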

[13] = A CellTox Green Cytotoxicity Assay to monitor cytotoxicity in HEK293 cells - 8 hour (AID 1224884); further: nearly all actives have a fitted effect of over 35% in size
Procedure, shortened: (§3)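 Each value comes from one timepoint of a single continuous run in which HEK293 cells with CellTox Green were exposed to compound for up to 40 h at 37 C, dye fluorescence rising with cell death.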

[14] = qHTS RealTime-Glo MT Cell Viability Assay in HEK293 cells - 24 hour (AID 1224886); further: nearly all actives have a fitted effect of over 50% in size; further: potency means the concentration at half of the fitted maximal effect
Procedure, shortened: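 Quantitative high-throughput screen of the Tox21 10K library in HEK293: cells and RealTime-Glo reagents plated together, compound added at 5 h, luminescence monitored through 40 h at 37 C.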

[15] = A CellTox Green Cytotoxicity Assay to monitor cytotoxicity in HEK293 cells - 16 hour (AID 1224888); further: nearly all actives have a fitted effect of over 35% in size
Procedure, shortened: as §3

[16] = molecular target: Androgen receptor (Homo sapiens) (UniProt P10275); test: qHTS assay to identify small molecule antagonists of the androgen receptor (AR) signaling pathway using the MDA cell line in the presence of 0.5 nM R1881 (AID 1259243); further: nearly all actives have a fitted effect of over 50% in size
Procedure, shortened: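 Inhibition of R1881 (0.5 nM final) induced reporter signal was measured in human MDA-kb2 cells; note the MMTV promoter also responds to GR. Exposure lasted 16 hr at 37C.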

[17] = molecular target: Estrogen receptor (Homo sapiens) (UniProt P03372); test: qHTS assay to identify small molecule antagonists of the estrogen receptor alpha (ER-alpha) signaling pathway using the BG1 cell line in the presence of 0.1 nM 17-beta-estradiol (AID 1259244); further: nearly all actives have a fitted effect of over 50% in size; further: potency means the concentration at half of the fitted maximal effect
Procedure, shortened: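 Quantitative high-throughput screen in VM7Luc4E2 cells: compound plus 0.1 nM E2 (final), 22 h, 37C, 5% CO2; ONE-Glo added, 30 min room temperature, luminescence measured.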

[18] = qHTS assay to identify small molecule phospholipidosis (PLD) inducers (AID 1259344; active means well fitted curve in the direction sought with a large enough effect; an effect the other way counts as inactive or inconclusive)
Procedure, shortened: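 HepG2 cells, 900/well, treated with compound plus LipidTOX Red for 24 h at 37 C; amiodarone positive and DMSO negative controls. Fixed with paraformaldehyde/Hoechst, then high-content imaging scored LipidTOX pit count and integrated intensity per well and per cell.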

[19] = qHTS assay to identify small molecule agonists of the sonic hedgehog signaling (Shh) pathway - cell viability counter screen (AID 1259366); further: nearly all actives have a fitted effect of over 50% in size; further: potency means the concentration at half of the fitted maximal effect
Procedure, shortened: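 Cells are plated at 2,000 per well and left 4hr at 37C, 5% CO2 before compound addition. After 23hr of treatment, CellTiter-Fluor reagent is added for 1hr at 37C and fluorescence is measured.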

Measured: Potency

Sequence of Estrogen receptor (Homo sapiens) (P03372 whole entry, looked up): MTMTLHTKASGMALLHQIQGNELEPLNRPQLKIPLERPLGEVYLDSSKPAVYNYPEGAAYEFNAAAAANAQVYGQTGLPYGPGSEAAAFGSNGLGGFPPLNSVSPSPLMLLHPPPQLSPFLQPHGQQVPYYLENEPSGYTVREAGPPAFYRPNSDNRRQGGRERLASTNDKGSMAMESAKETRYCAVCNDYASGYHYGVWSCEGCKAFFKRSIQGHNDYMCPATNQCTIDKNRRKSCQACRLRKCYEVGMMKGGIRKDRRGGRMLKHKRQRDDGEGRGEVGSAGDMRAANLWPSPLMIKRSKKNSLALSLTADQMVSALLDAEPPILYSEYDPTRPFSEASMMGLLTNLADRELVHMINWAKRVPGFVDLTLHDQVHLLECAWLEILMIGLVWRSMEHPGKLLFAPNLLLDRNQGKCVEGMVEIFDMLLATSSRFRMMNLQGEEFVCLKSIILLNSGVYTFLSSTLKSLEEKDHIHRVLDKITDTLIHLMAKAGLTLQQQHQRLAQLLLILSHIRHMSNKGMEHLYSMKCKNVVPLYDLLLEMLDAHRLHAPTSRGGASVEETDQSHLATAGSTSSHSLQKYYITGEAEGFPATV
Sequence of Androgen receptor (Homo sapiens) (P10275 whole entry, looked up): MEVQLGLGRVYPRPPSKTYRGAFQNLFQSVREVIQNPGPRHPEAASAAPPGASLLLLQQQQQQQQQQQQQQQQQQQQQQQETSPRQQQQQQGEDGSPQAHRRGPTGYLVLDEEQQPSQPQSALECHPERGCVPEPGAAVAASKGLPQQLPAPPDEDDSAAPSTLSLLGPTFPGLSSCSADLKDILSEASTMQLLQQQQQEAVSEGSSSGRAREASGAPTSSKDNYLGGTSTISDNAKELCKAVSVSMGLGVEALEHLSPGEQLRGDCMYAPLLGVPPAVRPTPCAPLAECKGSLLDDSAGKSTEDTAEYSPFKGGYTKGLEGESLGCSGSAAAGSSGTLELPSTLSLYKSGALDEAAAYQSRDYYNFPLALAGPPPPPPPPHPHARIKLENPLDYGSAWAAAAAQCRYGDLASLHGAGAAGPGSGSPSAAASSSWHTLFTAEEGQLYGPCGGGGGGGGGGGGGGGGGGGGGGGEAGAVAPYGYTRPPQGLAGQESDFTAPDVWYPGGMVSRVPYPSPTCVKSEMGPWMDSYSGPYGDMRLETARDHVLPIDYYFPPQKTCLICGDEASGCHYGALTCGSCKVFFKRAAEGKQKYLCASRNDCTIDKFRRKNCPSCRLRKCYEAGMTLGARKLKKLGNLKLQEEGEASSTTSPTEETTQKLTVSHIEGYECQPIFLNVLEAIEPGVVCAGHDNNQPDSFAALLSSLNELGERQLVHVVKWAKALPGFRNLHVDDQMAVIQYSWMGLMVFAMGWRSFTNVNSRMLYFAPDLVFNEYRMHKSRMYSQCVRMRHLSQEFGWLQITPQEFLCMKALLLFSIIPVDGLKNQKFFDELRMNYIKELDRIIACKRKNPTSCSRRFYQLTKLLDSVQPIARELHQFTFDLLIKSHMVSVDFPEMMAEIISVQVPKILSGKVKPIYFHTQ

C=CCOC(=O)CCC1CCCCC1
not listed: [13] | [14] | [15] | [16] | [17] | [18] | [19]
inactive: all other assays above

CCCn1cnc2c1c(=O)n(CCCCC(C)=O)c(=O)n2C
not listed: [1]
inactive: all other assays above

CN(C)c1ccc(CCO)cc1
not listed: [2] | [5] | [14] | [16] | [18]
inactive: all other assays above

CCN(CC)CCOC(=O)C(Cc1cccc2ccccc12)CC1CCCO1 (stereo not drawn)
not listed: [1] | [4] | [6] | [7] | [10] | [14] | [16] | [17]
inactive: all other assays above

C=CC(=O)OCCOCCOCCOCCOC(=O)C=C
active: [2] 39.1 µM and 13.7 µM | [14] 34.8 µM and 30.6 µM | [17] 54.8 µM | [19] 27.4 µM and 21.5 µM | [11] 19.4 µM and 27.1 µM
inactive: [1] | [13] | [15] | [5] | [6] | [9] | [10] | [12]

CCOC(=O)c1cccnc1
not listed: [1] | [2] | [14] | [16]
inactive: all other assays above
